High-throughput results deposited in PubChem by National Center for Advancing Translational Sciences (NCATS).
Most compounds without a hit are left out; they make up all but 7.5% or so of the library.
Rab9 promoter act: activators of Rab9 promoter. Huh7 Rab9 promoter-luciferase reporter, luminescence, 24 h. Potency, µM (titrated, usually from 9.22 µM), hits mostly activators. 320,000 tested, 2.8% active; also: nearly all actives have a fitted effect of over 60% in size
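Promoter activation is measured as luciferase luminescence in Huh7 cells stably transfected with a Rab9 promoter–luciferase construct, following 24 h compound exposure at 37 °C and 10 min reagent incubation at ambient temperature.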
FLuc modulator: inhibits or activates purified firefly luciferase, miR-21 counter-screen | P08659 | purified FLuc, Km substrates, luminescence inhibition | Potency, µM (series often up to 57.5 µM), usual class: inhibitors | 360,000 tested, 6.9% active | AID 588342; also: nearly all actives have a fitted effect of over 55% in size
Target sequence (P08659 whole entry, looked up): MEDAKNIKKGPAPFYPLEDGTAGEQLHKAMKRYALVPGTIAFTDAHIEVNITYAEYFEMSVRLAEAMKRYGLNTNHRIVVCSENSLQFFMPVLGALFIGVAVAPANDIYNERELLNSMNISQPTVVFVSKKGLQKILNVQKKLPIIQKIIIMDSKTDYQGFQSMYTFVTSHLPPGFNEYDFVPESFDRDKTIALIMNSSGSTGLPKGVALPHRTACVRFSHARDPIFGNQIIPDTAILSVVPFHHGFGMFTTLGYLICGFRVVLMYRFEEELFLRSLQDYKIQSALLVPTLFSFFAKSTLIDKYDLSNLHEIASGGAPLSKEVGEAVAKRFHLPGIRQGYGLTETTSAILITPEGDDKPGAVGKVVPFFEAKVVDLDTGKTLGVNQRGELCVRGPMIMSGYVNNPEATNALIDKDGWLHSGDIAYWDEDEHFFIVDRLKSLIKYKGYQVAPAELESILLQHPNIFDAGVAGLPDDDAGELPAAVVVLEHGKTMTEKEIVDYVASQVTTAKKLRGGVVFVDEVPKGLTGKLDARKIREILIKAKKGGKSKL
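Purified P. pyralis luciferase, 10 nM final, with Km-level 10 uM D-luciferin and 10 uM ATP in 50 mM Tris acetate pH 7.5, 10 mM Mg acetate, 0.01% Tween-20, 0.05% BSA; 6-point qHTS titration about 60 µM downward; luminescence read.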
ELG1 genotox: induces genotoxicity in HEK293T cells with luciferase-tagged ELG1; HEK293T ELG1-luciferase reporter, luminescence, 16 h; Potency, µM (highest dose often 46 µM), usual class: activators; 330,000 tested, 1.3% active; AID 504466; also: nearly all actives have a fitted effect of over 60% in size
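Step 1: seed 2,000 HEK293T ELG1-luciferase cells per well. Step 2: add compound or DMSO, incubate 16 hr at 37 °C. Step 3: ONE-Glo, 30 min at room temperature, read luminescence.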
Luc counter: Kinase-Glo luciferase inhibition (counter-screen); Potency, µM (titrated, usually from 38.3 µM), actives largely listed as inhibitors; Kinase-Glo luciferase, ATP luminescence, 8 min; 200,000 tested, 0.28% active; also: nearly all actives have a fitted effect of over 60% in size
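Luminescence was the read-out, taken after 8-minute incubation at ambient temperature. Luciferase turned over luciferin with 10 uM ATP in imidazole pH 7.2 buffer containing KCl, MgCl2, Tween 20 and BSA.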
NPC1 promoter act: activators of NPC1 promoter. 320,000 tested, 2.4% active. AID 485313. Potency, µM (highest dose often 9.22 µM), hits mostly activators. Huh7 NPC1 promoter luciferase reporter, 24 h; also: nearly all actives have a fitted effect of over 60% in size
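Stable NPC1-promoter luciferase Huh7 line; cpd (DMSO) 24 h, 37 °C, 5% CO2; Amplite luciferase reagent 10 min RT; luminescence readout. qHTS format.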
SMN2 splice enh: enhancers of SMN2 splice variant expression; Potency, µM (titrated, usually from 46.1 µM), usual class: activators; HEK293 SMN2-luciferase splicing reporter, luminescence, 30-36 h; 210,000 tested, 2.8% active; AID 1458; also: nearly all actives have a fitted effect of over 55% in size
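qHTS luciferase splicing reporter: luminescence rises when SMN2 exon 7 is included in transfected HEK293 cells. Compound exposure lasted 30-36 h at 37C, with 4.5 mM final sodium butyrate as control, followed by a ONE-Glo read.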
Hits are given with their value; n = inactive; u = inconclusive; x = not tested or not shown; [ ] = remark or other dose. Calls follow the shape of the dose curve; as a rule, active = well fitted curve in the direction sought with a large enough effect; inconclusive = small, poorly fitted or top-dose-only effect, or another doubt; inactive = no such curve, though single readings can be large; an effect the other way counts as inactive or inconclusive.

SMILES	Rab9 promoter act	FLuc modulator	ELG1 genotox	Luc counter	NPC1 promoter act	SMN2 splice enh
C(=N\Nc1nc2ccccc2[nH]1)/c1cccs1	3.98µM	3.79µM	u	x	3.16µM	x
Oc1ccc(NCc2ccccc2OCc2ccccc2)cc1	n	u	n	n	n	n
O=C(Nc1nnc(-c2ccccc2F)s1)C1CCCO1 (centres undefined)	2.5µM	15µM	u	n	3.5µM	5µM
COC(=O)C1CCN(C(=O)COC(=O)c2cccc(NS(=O)(=O)c3ccccc3)c2)CC1	n	n	n	x	n	x
CC(C)c1ccc(/C=C/C(=O)n2nnc3ccccc32)cc1	x	1.7µM	x	n	x	n
Cc1nn(C(C)(C)C)c(OC(=O)c2cccc(F)c2)c1Sc1ccccc1	x	n	x	x	x	n
COc1ccccc1NC(=O)Nc1nc(CC(=O)NCc2ccc(F)cc2)cs1	n	u	n	x	n	x
Clc1cccc(CSc2ccc(-c3cccnc3)nn2)c1	n	u	n	n	n	n
CCCC(=O)Nc1ccc(C(=O)COC(=O)C2CC2C)cc1 (centres undefined)	1.41µM	1.69µM	n	x	2µM	x
O=C(CCNC(=O)c1ccc(Cl)cc1)NCC(c1ccco1)N1CCCC1 (centres undefined)	n	n	n	x	n	x
O=C(Nc1ccc(NC(=O)c2cccs2)cc1Cl)c1ccco1	u	n	u	u	u	x
Cc1ccccc1NC(=O)c1ccc2nccnc2c1	n	u	n	x	n	x
Cn1c(=O)n(C)c2cc(NS(=O)(=O)c3ccc(Br)cc3)c(NCc3ccccc3)cc21	x	u	x	x	x	7.1µM
COc1ccccc1C(=O)NCCC(=O)NCC(c1ccccc1)N(C)C (centres undefined)	n	13µM	n	x	n	x
CCOC(=O)c1c(C)[nH]c(C(=O)COC(=O)CNC(=O)c2ccccc2Cl)c1C	u	11µM	u	n	n	x
COc1ccc2c(C(=O)c3ccc(C)cc3)n(Cc3ccc(C(N)=O)cc3)[n+]([O-])c2c1	u	13µM	u	x	u	x
CCn1nnnc1SCC(=O)c1ccc(NC(C)=O)cc1	n	n	n	n	n	n
COc1ccccc1-c1ncnn1-c1sc2c(c1C#N)CCCCC2	x	1.5µM	x	x	x	n
CCN(CC)CCN1C(=O)C2C(C(=O)Nc3cc(C)cc(C)c3)C3C=CC2(O3)C1C(=O)NC1CCCCC1 (centres undefined)	n	n	n	x	n	x
Cc1c(NC(=O)C(C)Oc2ccc(Br)cc2Cl)c(=O)n(-c2ccccc2)n1C (centres undefined)	n	n	n	x	n	x
CC(=O)c1cccc(NC(=O)CN2C(=O)c3ccccc3Sc3ncccc32)c1	x	n	x	x	x	x
CC1=NN(c2nc(-c3ccc(F)cc3)cs2)C(=O)C1	n	16.9µM	n	n	n	n
CC(C)CC(=O)Nc1ccc(Nc2ccccc2)cc1	n	19µM	n	n	n	n
O=C(CSc1nnc(SCc2ccccc2)s1)N/N=C/C=C/c1ccccc1[N+](=O)[O-]	n	24µM	n	n	n	n
COc1ccc2nc(N=Nc3ccc(N(C)C)cc3)sc2c1	0.71µM	0.067µM	u	11µM	0.32µM	n
SMILES	Rab9 promoter act	FLuc modulator	ELG1 genotox	Luc counter	NPC1 promoter act	SMN2 splice enh
COC(=O)[C@@]1(Cc2ccc(OC)cc2)[C@H]2c3cc(C(=O)N4CCCC4)n(CCc4c[nH]c5cc(F)ccc45)c3C[C@H]2CN1C(=O)c1ccccc1	x	x	x	n	x	n
O=c1c(Br)c(Br)cnn1-c1ccccc1	n	n	n	n	n	n
COc1ccccc1NC(=O)Cn1c(=O)n(-c2cccc(Cl)c2)c(=O)c2c1c1cc(C)ccc1n2C	x	n	x	x	x	n
CCOC(=O)c1c(C)oc2c1c1c(c3ccccc32)OCN(Cc2cccnc2)C1	n	27µM	15µM	n	n	n
Cn1cnnc1SCC(=O)Nc1ccc2nc(SCc3ccccc3F)sc2c1	1.6µM	6.7µM	u	n	2.8µM	u
COC(=O)CCN1CCc2cc(N=Nc3ccc([N+](=O)[O-])cc3)ccc21	1.12µM	0.675µM	u	x	1.12µM	x
COc1ccc(-c2cc3ccccc3s2)cc1[C@H]1[C@H]2C=CC[C@@H](C)[C@@H]2C(=O)N1Cc1ccccc1	2.82µM	1.35µM	u	x	3.16µM	x
O=C(NNC(=O)c1cc(-c2ccncc2)nc2ccccc12)c1ccccc1F	n	24µM	n	x	n	x
CC(/C=C/c1ccc2c(c1)OCO2)=N/NC(=O)C1COc2ccccc2O1 (centres undefined)	n	n	n	n	n	n
CC(C)CN(C(=O)COC(=O)CCC(=O)c1ccc(F)cc1)c1c(N)n(Cc2ccccc2)c(=O)[nH]c1=O	n	n	n	x	n	x
CC(C)(C)c1ccc(-c2nc(C#N)c(NCc3ccncc3)o2)cc1	u	6.01µM	u	x	n	x
COC(=O)C(C)Oc1ccc2c(c1)O/C(=C\c1ccco1)C2=O (centres undefined)	n	3.01µM	n	x	n	x
Cc1ccccc1NC(=S)NNC(=O)c1csc2c1CCC(C)C2 (centres undefined)	2.2µM	2.4µM	u	n	3.2µM	n
COc1ccc(C(C)NC(=O)Cc2cccs2)cc1OC (centres undefined)	n	n	n	x	n	x
CCCn1c(/N=C/c2ccc3c(c2)OCO3)nc2ccccc21	n	4.8µM	n	n	n	n
COc1ccc(NC(=O)c2ccco2)cc1NC(=O)c1c(OC)cccc1OC	n	15µM	n	x	n	n
Cc1cccc(NC(=O)CCC(=O)N/N=C/c2ccc(O)cc2O)c1	n	n	n	x	n	x
O=C(CCN1C(=O)C2CCCCC2C1=O)Nc1ccc(Br)cc1F (centres undefined)	n	n	n	x	n	x
CCOc1ccc(-c2cc(CCCC(=O)NCc3cccnc3)no2)cc1	u	11µM	u	n	u	n
COc1ccc(CNC(=O)C2CCN(S(=O)(=O)c3ccc(F)cc3)CC2)cc1	x	n	x	x	x	n
CSc1cccc(NC(=O)c2nnn(CC(=O)Nc3cc(C)cc(C)c3)c2N)c1	n	n	n[9.26 µM]	x	n	x
COc1ccc(S(=O)(=O)N2CCCCC2)cc1NC(=O)C1COc2ccccc2O1 (centres undefined)	n	n	n	x	n	x
CCOC(=O)[C@H]1[C@H]2COc3ccc(Br)cc3[C@@H]2N2C(=O)c3ccc(Cl)cc3NC(=O)[C@@]12C	n	n	n	x	n	x
NC(=O)C1CC(=O)N(c2ccc(OCC(=O)Nc3ccc(F)cc3)cc2)C1 (centres undefined)	n	n	n	x	n	x
O=C(c1cc2cc(Cl)ccc2o1)N1CCCC1	n	u	u	x	n	x
SMILES	Rab9 promoter act	FLuc modulator	ELG1 genotox	Luc counter	NPC1 promoter act	SMN2 splice enh
Cc1cc(C)cc(Nc2cc(C)nc3nc(-c4ccco4)nn23)c1	x	n	x	x	x	x
CC1(C)CN=C(N(C(=O)Nc2ccccc2)c2ccccc2F)S1	n	n	n	x	n	x
O=c1[nH]c(/C=C/c2ccccn2)nc2ccccc12	1.6µM	19µM	u	x	1.6µM	x
CCN(CC)c1nc2c(S(=O)(=O)c3cccc(Cl)c3)nnn2c2ccsc12	x	n	x	x	x	x
O=C(O)/C(=N/NC(=O)c1ccc(Cl)cc1)c1ccccc1	n	16.9µM	n	x	n	x
COc1ccc(/C=N/Nc2cc(C)nc(-n3nc(C)cc3C)n2)c(OC)c1	n	17µM	u	n	n	n
Fc1ccc(C(CCNCc2ccccn2)c2ccc(Cl)cc2)cc1 (centres undefined)	n	n	n	x	n	x
CCOC(=O)c1c(C)[nH]c(C)c1C(=O)COC(=O)CNC(=O)C1CCCCC1	n	n	n	n	n	n
O=C(NC(=S)Nc1ccccc1Cl)c1csnn1	n	13.5µM	n	n	n	n
